Results published in PubChem BioAssay (Tox21).
“And” between values parts separate entries of the source, which are not always exact repeats. Equal entries are not always repeated. Results filed as inconclusive are left out. A call without a number means that no potency is given here. A structure can be active in one record and inactive in another. The source made the active and inactive calls. Unless noted, the call rests on the fitted dose curve.

Key:
[1] = Nuclear factor erythroid 2-related factor 2/antioxidant responsive element (Nrf2/ARE) small molecule agonists: qHTS cell viability counter screen in human keratinocytes (AID 1919968; active means well fitted curve in the direction sought with a large enough effect in the repeat runs; an effect the other way counts as inactive or inconclusive; further: nearly all actives have a fitted effect of over 55% in size; further: potency means the concentration at half of the fitted maximal effect)
How it was run: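 CellTiter-Fluor fluorescence, read 1 h after reagent, gave viability in the same wells as the ARE-luciferase assay. KeratinoSens cells (1,500/well) had 23 h compound exposure at 37 C/5% CO2 following 5 h plating.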

[2] = Nuclear factor erythroid 2-related factor 2/antioxidant responsive element (Nrf2/ARE) small molecule agonists: luciferase reporter gene qHTS assay in human keratinocytes (AID 1919969); further: nearly all actives have a fitted effect of over 35% in size; further: potency means the concentration at half of the fitted maximal effect
[3] = target: Gonadotropin-releasing hormone receptor (Homo sapiens) (UniProt P30968); assay: Human gonadotropin-releasing hormone receptor (GnRHR) small molecule agonists, calcium flux assay in GnRHR-HEK293 cells (AID 1920063); further: nearly all actives have a fitted effect of over 35% in size
Chain of Gonadotropin-releasing hormone receptor (Homo sapiens) (P30968 whole entry, looked up): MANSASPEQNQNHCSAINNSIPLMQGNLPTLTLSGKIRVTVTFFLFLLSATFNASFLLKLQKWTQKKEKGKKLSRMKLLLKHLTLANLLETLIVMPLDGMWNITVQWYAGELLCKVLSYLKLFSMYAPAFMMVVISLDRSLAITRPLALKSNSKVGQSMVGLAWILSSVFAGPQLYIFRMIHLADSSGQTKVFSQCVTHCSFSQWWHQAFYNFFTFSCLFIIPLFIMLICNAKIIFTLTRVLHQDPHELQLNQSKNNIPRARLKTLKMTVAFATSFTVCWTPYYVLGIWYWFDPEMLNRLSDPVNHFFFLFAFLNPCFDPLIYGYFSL
How it was run: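 Agonist mode: compounds at 15 concentrations, in triplicate, went onto calcium dye-loaded GnRHR-HEK293 cells. Intracellular calcium was then followed as 480/540 nm fluorescence at 1 s intervals over 3 min.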

[4] = target: KiSS-1 receptor (Homo sapiens) (UniProt Q969F8); assay: Human kisspeptin (KISS1R) small molecule agonists, calcium flux assay in KISS1R-HEK293 cells (AID 1920064; active means well fitted curve in the direction sought with a large enough effect in the repeat runs; an effect the other way counts as inactive or inconclusive)
Chain of KiSS-1 receptor (Homo sapiens) (Q969F8 whole entry, looked up): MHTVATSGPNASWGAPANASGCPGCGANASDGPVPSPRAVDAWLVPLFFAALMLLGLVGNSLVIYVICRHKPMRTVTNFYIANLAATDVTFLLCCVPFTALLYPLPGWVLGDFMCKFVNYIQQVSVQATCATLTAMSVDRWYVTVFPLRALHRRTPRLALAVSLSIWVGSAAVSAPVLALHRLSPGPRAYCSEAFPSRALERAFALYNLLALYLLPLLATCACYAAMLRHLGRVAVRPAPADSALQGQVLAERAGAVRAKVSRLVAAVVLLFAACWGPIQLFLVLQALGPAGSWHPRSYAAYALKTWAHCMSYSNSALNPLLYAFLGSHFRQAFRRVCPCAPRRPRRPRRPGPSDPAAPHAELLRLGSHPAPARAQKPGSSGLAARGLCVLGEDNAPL
How it was run: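 Agonist mode: intracellular calcium rise tracked at 1 s intervals over 3 min (480/540 nm) immediately after compound addition to dye-loaded KISS1R-HEK293 stable cells. Each compound tested at 15 concentrations in triplicate.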

[5] = G protein-coupled receptor (GPCR) small molecule agonists, calcium flux assay: HEK293 wild type cell line counter screen (AID 1920065)
How it was run: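 Calcium flux counter screen: compound added in agonist mode at 15 concentrations in triplicate to dye-loaded parental HEK293 cells. Fluorescence (480/540) read kinetically for 3 min; ATP served as positive control.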

[6] = p53 small molecule agonists, cell-based qHTS assay with rat liver microsomes (AID 1963578)
How it was run: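 Compound in DMSO added to p53RE-bla cells 5 h post-plating; rat microsomes/NADPH 0.5 mg/mL final; 16 h, 37 C; LiveBLAzer 2 h RT.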

[7] = p53 small molecule agonists, cell-based qHTS assay with human liver microsomes: qHTS cell viability counter screen (AID 1963579); further: nearly all actives have a fitted effect of over 45% in size; further: potency means the concentration at half of the fitted maximal effect
How it was run: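 HLM-supplemented (0.5 mg/mL final) and NADPH-supplemented (0.5 mg/mL final) p53RE-bla cultures, 4,000 cells per well, were dosed with compounds in DMSO for 16 h at 37 C; luminescent ATP detection (CellTiter-Glo, 30 min, room temperature) quantified surviving cells.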

[8] = p53 small molecule agonists, cell-based qHTS assay with rat liver microsomes: qHTS cell viability counter screen (AID 1963580); further: nearly all actives have a fitted effect of over 45% in size; further: potency means the concentration at half of the fitted maximal effect
How it was run: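 Cytotoxicity counter screen: intracellular ATP read by CellTiter-Glo luminescence in the p53 reporter wells. HCT-116 p53RE-bla cells were treated for 16 h at 37 C alongside rat liver microsomes and NADPH, each 0.5 mg/mL final.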

[9] = p53 small molecule agonists, cell-based qHTS assay (AID 1963582; active means well fitted activation curve with a large enough effect in the signal ratio in the repeat runs, not every such curve was filed as active; the % refers to the signal ratio; further: potency means the concentration at half of the fitted maximal effect)
How it was run: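 Read-out is beta-lactamase FRET fluorescence after 2 h at room temperature with LiveBLAzer B/G substrate. p53 response element-bla cells were treated 16 h at 37 C with compounds in DMSO, added 5 h after seeding.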

[10] = target: 5-hydroxytryptamine receptor 2A (Homo sapiens) (UniProt P28223); assay: 5-hydroxytryptamine receptor 2A (HTR2A) small molecule antagonists, cell-based qHTS assay (AID 1963586); further: nearly all actives have a fitted effect of over 45% in size; further: potency means the concentration at half of the fitted maximal effect
Chain of 5-hydroxytryptamine receptor 2A (Homo sapiens) (P28223 whole entry, looked up): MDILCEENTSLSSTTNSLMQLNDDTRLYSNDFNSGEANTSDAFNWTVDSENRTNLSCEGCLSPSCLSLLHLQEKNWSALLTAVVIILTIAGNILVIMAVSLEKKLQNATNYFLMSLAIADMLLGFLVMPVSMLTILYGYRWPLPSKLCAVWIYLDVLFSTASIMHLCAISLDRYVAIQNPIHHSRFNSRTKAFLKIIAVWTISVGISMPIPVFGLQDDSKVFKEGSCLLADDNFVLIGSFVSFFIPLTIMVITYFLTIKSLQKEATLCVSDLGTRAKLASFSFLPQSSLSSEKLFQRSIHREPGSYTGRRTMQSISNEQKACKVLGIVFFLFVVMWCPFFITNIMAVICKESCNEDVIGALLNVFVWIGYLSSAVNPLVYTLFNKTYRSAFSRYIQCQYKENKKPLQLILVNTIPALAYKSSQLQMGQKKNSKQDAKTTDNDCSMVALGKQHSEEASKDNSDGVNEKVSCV
How it was run: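 CHO cells stably expressing human HTR2A were plated for 18 h at 37 C, then loaded with calcium dye for 1 h. Compounds were preincubated 5 min at room temperature before DOI (4 nM solution) was added. Kinetic fluorescence was read for 3 min.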

[11] = target: Muscarinic acetylcholine receptor M1 (Homo sapiens) (UniProt P11229); assay: Cholinergic receptor muscarinic 1 (CHRM1) small molecule antagonists, cell-based qHTS assay (AID 1963588); further: nearly all actives have a fitted effect of over 40% in size
Chain of Muscarinic acetylcholine receptor M1 (Homo sapiens) (P11229 whole entry, looked up): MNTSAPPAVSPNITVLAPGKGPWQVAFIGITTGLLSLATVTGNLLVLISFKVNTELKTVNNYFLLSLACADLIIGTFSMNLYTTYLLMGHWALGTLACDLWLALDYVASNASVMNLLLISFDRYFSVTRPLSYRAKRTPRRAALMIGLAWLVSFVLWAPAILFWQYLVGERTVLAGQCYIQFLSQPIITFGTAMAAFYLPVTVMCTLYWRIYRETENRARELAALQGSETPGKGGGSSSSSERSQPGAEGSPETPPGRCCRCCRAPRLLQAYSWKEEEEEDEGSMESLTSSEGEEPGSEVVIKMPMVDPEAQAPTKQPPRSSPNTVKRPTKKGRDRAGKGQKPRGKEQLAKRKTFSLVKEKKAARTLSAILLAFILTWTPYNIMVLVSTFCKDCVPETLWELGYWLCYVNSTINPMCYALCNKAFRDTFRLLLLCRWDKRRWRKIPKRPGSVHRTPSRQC
How it was run: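 Compounds were tested at 15 concentrations in three independent runs. Dye-loaded CHRM1-CHO cells were exposed 5 min at room temperature before stimulation by acetylcholine added at 50nM. Intracellular calcium was read kinetically on FDSS for 3 min.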

[12] = target: Muscarinic acetylcholine receptor M1 (Homo sapiens) (UniProt P11229); assay: Cholinergic receptor muscarinic 1 (CHRM1) small molecule agonists, cell-based qHTS assay (AID 1963589); further: nearly all actives have a fitted effect of over 35% in size
How it was run: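 Agonist-mode calcium-flux screen: compounds at 15 concentrations, three independent runs, were pin-transferred onto dye-loaded human CHRM1-CHO cells. Fluorescence was then recorded kinetically every second over minutes.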

[13] = cAMP Responsive Elements (CRE) small molecule agonists, cell-based qHTS assay (AID 1963590)
How it was run: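 Agonist mode: compound added to CRE-bla HEK 293T cells (2,000/well, 18 h after plating) for 3 h at 37 C/5% CO2. Reporter activity detected via FRET beta-lactamase substrate, 2 h room-temperature loading.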

[14] = cAMP Responsive Elements (CRE) small molecule antagonists, cell-based qHTS assay (AID 1963591; active means well fitted inhibition curve with a large enough effect in the signal ratio in the repeat runs, not every such curve was filed as active; the % refers to the signal ratio)
How it was run: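 Antagonist mode: compounds are added alongside the adenylyl cyclase activator NKH477 (0.25 uM final) to CRE-bla HEK293T cells for 3 h. LiveBLAzer FRET substrate, 2 h at room temperature, reports bla expression.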

[15] = target: Beta-2 adrenergic receptor (Homo sapiens) (UniProt P07550); assay: Adrenergic beta2 receptor (ADRB2) small molecule antagonists, cell-based qHTS assay (AID 1963592); further: series mostly up to about 92 µM; nearly all actives have a fitted effect of over 50% in size
Chain of Beta-2 adrenergic receptor (Homo sapiens) (P07550 whole entry, looked up): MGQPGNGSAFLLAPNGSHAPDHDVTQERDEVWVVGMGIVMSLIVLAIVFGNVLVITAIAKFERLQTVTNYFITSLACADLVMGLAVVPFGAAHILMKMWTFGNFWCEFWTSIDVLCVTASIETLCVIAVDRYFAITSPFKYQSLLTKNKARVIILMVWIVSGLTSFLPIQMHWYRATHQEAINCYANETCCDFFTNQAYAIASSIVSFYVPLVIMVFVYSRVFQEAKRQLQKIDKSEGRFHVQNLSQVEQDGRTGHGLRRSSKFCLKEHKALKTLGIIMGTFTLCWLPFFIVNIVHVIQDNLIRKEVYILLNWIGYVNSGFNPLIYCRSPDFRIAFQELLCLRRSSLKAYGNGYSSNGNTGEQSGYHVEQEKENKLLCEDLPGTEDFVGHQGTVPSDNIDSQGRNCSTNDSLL
How it was run: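 Assay format: CHO-ADRB2 cells, 18-20hr seeding at 37C/5% CO2, then compound plus 1nM isoproterenol agonist mix for 0.5hr RT. Homogeneous time-resolved fluorescence cAMP detection after 1hr, expressed as 665/615 nm ratio.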

[16] = target: D(2) dopamine receptor (Homo sapiens) (UniProt P14416); assay: Dopamine D2 receptor (DRD2) small molecule agonists, cell-based qHTS assay (AID 1963594); further: nearly all actives have a fitted effect of over 35% in size
Chain of D(2) dopamine receptor (Homo sapiens) (P14416 whole entry, looked up): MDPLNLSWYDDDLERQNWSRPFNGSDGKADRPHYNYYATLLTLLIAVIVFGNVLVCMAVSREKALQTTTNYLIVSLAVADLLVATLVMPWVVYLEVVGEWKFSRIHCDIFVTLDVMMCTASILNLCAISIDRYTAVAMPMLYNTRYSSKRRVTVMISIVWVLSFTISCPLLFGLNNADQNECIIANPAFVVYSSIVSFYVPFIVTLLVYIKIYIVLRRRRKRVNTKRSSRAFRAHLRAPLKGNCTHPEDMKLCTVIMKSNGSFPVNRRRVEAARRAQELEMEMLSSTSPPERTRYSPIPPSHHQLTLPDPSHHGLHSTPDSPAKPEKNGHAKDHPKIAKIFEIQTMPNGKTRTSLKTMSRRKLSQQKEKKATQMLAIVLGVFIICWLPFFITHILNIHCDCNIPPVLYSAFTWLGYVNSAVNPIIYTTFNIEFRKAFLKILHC
How it was run: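 cAMP accumulation in DRD2-HEK293 cells measured by HTRF after 1 h detection; compounds added 10 min before NKH477 (200nM […]) forskolin-analogue stimulation, 30 min at room temperature, with Ro20-1724 present at 0.1 mM final.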

[17] = target: D(2) dopamine receptor (Homo sapiens) (UniProt P14416); assay: Dopamine D2 receptor (DRD2) small molecule antagonists, cell-based qHTS assay (AID 1963595; active means well fitted inhibition curve with a large enough effect in the signal ratio in the repeat runs, with a control signal flat; the % refers to the signal ratio; further: potency means the concentration at half of the fitted maximal effect)
How it was run: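 HEK293 cells stably expressing DRD2, preincubated with 0.1 mM Ro20-1724 and compounds 10 min, were stimulated with 200 nM NKH477 plus 12 nM quinpirole for 30 min at room temperature; cAMP measured by HTRF (665/620 nm).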

[18] = p53 small molecule agonists, cell-based qHTS assay: qHTS cell viability counter screen (AID 1963581); further: nearly all actives have a fitted effect of over 45% in size
How it was run: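 Counter screen read by CellTiter-Glo luminescence (ATP content, 30 min at room temperature), run in the same wells as the beta-lactamase reporter read. HCT-116 p53RE-bla cells saw compounds for 16 h at 37 C.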

[19] = target: 5-hydroxytryptamine receptor 2A (Homo sapiens) (UniProt P28223); assay: 5-hydroxytryptamine receptor 2A (HTR2A) small molecule agonists, cell-based qHTS assay (AID 1963587); further: nearly all actives have a fitted effect of over 30% in size; further: potency means the concentration at half of the fitted maximal effect
How it was run: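 Kinetic calcium-flux fluorescence (2 min, 1 sec intervals) after compound addition in agonist mode. HTR2A-CHO cells were cultured 18 h, then dye-loaded 1 h at 37 C.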

[20] = target: Beta-2 adrenergic receptor (Homo sapiens) (UniProt P07550); assay: Adrenergic beta2 receptor (ADRB2) small molecule agonists, cell-based qHTS assay (AID 1963593);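 further: CHO cells stably overexpressing human ADRB2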
How it was run: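 CHO cells stably over-expressing ADRB2 were plated overnight at 37C, then dosed with compounds plus a stimulation mix containing 100uM IBMX and 25uM Ro-20-1724 for 0.5hr at room temperature. cAMP was measured by HTRF competition, 1hr.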

Compound | Potency [1] | Potency [2] | Potency [3] | Potency [4] | Potency [5] | Potency [6] | Potency [7] | Potency [8] | Potency [9] | Potency [10] | Potency [11] | Potency [12] | Potency [13] | Potency [14] | Potency [15] | Potency [16] | Potency [17] | Potency [18] | Potency [19] | Potency [20]
CC1(C)[C@@H]2CC[C@]3(C2)[C@@H]1C(=O)CCC3(C)C | inactive | inactive | inactive | inactive | inactive | inactive | inactive | inactive | inactive | inactive | inactive | inactive | inactive | inactive | inactive | inactive | inactive | – | – | –
CC(C)(CCC(=O)O)C(=O)O | inactive | inactive | inactive | inactive | inactive | inactive | inactive | inactive | inactive | inactive | inactive | inactive | inactive | – | inactive | inactive | inactive | inactive | inactive | –
O=Nc1ccc(Nc2ccccc2)cc1 | 27.4 µM (active) | 9.74 µM (active) and 24.3 µM (active) | inactive | inactive | inactive | inactive | inactive and 36.3 µM (active) | 40.8 µM (active) | 43.4 µM (active) | 844 nM (active) and 5.3 µM (active) | inactive | inactive | – | – | – | inactive | 54.5 µM (active) | inactive | 391 nM (active) | –
CCOC(=O)CN | inactive | inactive | inactive | inactive | inactive | inactive | inactive | inactive | inactive | inactive | inactive | inactive | inactive | inactive | inactive | inactive | inactive | inactive | inactive | –
CN(C)C(=S)SC(=S)N(C)C | 1.11 µM (active) and 1.09 µM (active) | inactive | inactive | inactive | inactive | inactive | 41.8 µM (active) and inactive | 16.6 µM (active) and 5.76 µM (active) | inactive | inactive | inactive | inactive | inactive | – | inactive | inactive | inactive | inactive | 50.2 µM (active) and inactive | inactive
O=[N+]([O-])c1ccc(CCO)cc1 | inactive | inactive | inactive | inactive | inactive | inactive | inactive | inactive | inactive | – | inactive | inactive | inactive | inactive | inactive | – | inactive | inactive | inactive | –
CCCCCCCOC(=O)c1ccccc1C(=O)OCCCCCCC | inactive | inactive | inactive | inactive | inactive | inactive | inactive | inactive | inactive | inactive | inactive | – | inactive | inactive | inactive | – | inactive | inactive | inactive | inactive
CCOC(=O)c1ccc(OCCN2C[C@H](O)[C@@H](O)[C@H](O)[C@H]2CO)cc1 | inactive | inactive | inactive | inactive | inactive | inactive | inactive | inactive | inactive | inactive | inactive | inactive | inactive | inactive | inactive | inactive | inactive | inactive | inactive | inactive
Cc1cc(O)cc2c1O[C@](C)(CCC[C@H](C)CCC[C@H](C)CCCC(C)C)CC2 | inactive | inactive | inactive | inactive | inactive | inactive | inactive | inactive | inactive | inactive | inactive | inactive | inactive | inactive | inactive | inactive | – | inactive | inactive | –
CC1CCCC(=O)C1=O (stereo not drawn) | inactive | inactive | inactive | inactive | inactive | inactive | inactive | inactive | – | inactive | inactive | inactive | inactive | inactive | inactive | inactive | inactive | inactive | inactive | inactive
CCCCC(O)/C=C(C)/C=C/C=C/C(=O)N1CCCC1=O (stereo not drawn) | inactive | inactive | inactive | inactive | inactive | inactive | inactive | inactive | inactive | inactive | inactive | inactive | inactive | – | inactive | inactive | inactive | inactive | inactive | inactive
O=C(O)c1cccnc1C(=O)O | inactive | inactive | inactive | inactive | inactive | inactive | inactive | inactive | inactive | – | inactive | inactive | inactive | inactive | inactive | inactive | inactive | inactive | inactive | inactive
Cc1[nH]cnc1-c1ccc(Cl)cc1 | inactive | inactive | inactive | inactive | inactive | inactive | inactive | inactive | inactive | inactive | inactive | inactive | inactive | inactive | inactive | – | inactive | inactive | inactive | inactive
COCCOCCOCCOCCOCCO | inactive | inactive | inactive | inactive | inactive | inactive | inactive | inactive | inactive | inactive | inactive | inactive | inactive | inactive | inactive | inactive | inactive | inactive | inactive | inactive
